Bioassay records: PubChem BioAssay, National Center for Advancing Translational Sciences (NCATS)
In the library only some 17% were active in any assay of this set; here they are far more common.
DT40 TDP1 no CPT – qHTS for Inhibitors of human tyrosyl-DNA phosphodiesterase 1 (TDP1): qHTS in cells in absence of CPT. Potency, µM (top dose mostly 46.2 µM), most hits filed as inhibitors. DT40 Tdp1-/- hTDP1 cells, no CPT, ATP luminescence, 48 h. 15% of 420,000 active; also: nearly all actives have a fitted effect of over 55% in size
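Camptothecin absent (DMSO only). Human TDP1-complemented DT40 knockout cells, 400 cells/well, 37 °C for minimum 48 hr; ATP measured via CellTiter-Glo, 30 min dark incubation, luminescence.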
HT1080-NT tox – kills 2HG-producing HT-1080-NT fibrosarcoma cells | HT-1080-NT fibrosarcoma viability, CellTiter-Glo ATP luminescence, 48 h | Potency, µM (series often up to 46.1 µM), hits mostly cytotoxic | 1.6% of 360,000 active;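 also: NT is the 2HG producing partner of a matched IDH1 knockdown line; nearly all actives have a fitted effect of over 55% in size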
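750 cells/well, RPMI + 5% FBS; 2 h settle, compound pin-transfer, 48 h at 37 degrees C. CellTiter-Glo 10 min RT, luminescence. Normalized to DMSO and media-only wells.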
TDP1 cell CPT – growth inhibition of DT40 Tdp1-/-;hTDP1 cells with camptothecin (screen for TDP1 inhibitors) | chicken DT40 Tdp1-/-;hTDP1 cells + 20 nM CPT, ATP luminescence, 48 h | Potency, µM (highest dose often 46.2 µM), hits mostly inhibitors | 12% of 420,000 active; also: nearly all actives have a fitted effect of over 55% in size
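Chicken DT40 Tdp1-/- cells complemented with human TDP1, 400 cells/well, exposed to compounds plus 20 nM camptothecin for at least 48 h at 37 C; viability read as ATP content by CellTiter-Glo luminescence.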
TGFb SMAD3 inh – blocks TGF-b signaling. AID 588855. Potency, µM (series often up to 46.1 µM), most hits filed as inhibitors. HepG2 CAGA-GFP TGF-b/SMAD3 reporter, GFP fluorescence, 18 h; TGF-beta stimulated, 500 pg/mL final. 1.2% of 410,000 active; also: nearly all actives have a fitted effect of over 65% in size
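Using HEPG2 CAGA-GFP reporter cells at 1000 cells/well, we pinned test compounds, stimulated with recombinant TGF-beta (500 pg/mL final) and measured total well GFP after 18 h.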
HepG2 tox – HepG2 cytotoxicity, counter-screen for TGF-b inhibitors. HepG2 CAGA-GFP viability, ATP luminescence, 18 h. Potency, µM (series often up to 46.1 µM), usual class: cytotoxic. 0.76% of 410,000 active. AID 588856
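HepG2 CAGA-GFP cells (1000/well, DMEM with 1% FBS) received compound, then TGF-beta at 500 pg/mL final, and were incubated 18 hours at 37 degrees C. Viability was read by CellTiter-Glo luminescence. Media-only wells were set as complete cell-killing and DMSO as no toxicity.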
HT1080 IDH1KD tx – HT-1080 IDH1 knockdown cell toxicity (counter line) | HT-1080 IDH1 knockdown viability, ATP luminescence, 48 h | AID 686971 | Potency, µM (highest dose often 46.1 µM), usual class: cytotoxic | 2% of 360,000 active
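Cytotoxicity counter-line: IDH1KD HT-1080, 48 h, CellTiter-Glo. Curves classed by r2, magnitude and activity.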
A number is an active result; ! = not confirmed by another sample. Calls follow the shape of the dose curve; as a rule, active = well fitted curve in the direction sought with a large enough effect; inconclusive = small, poorly fitted or top-dose-only effect, or another doubt; inactive = no such curve, though single readings can be large; an effect the other way counts as inactive or inconclusive.

Screening CSc1ccccc1NC(=O)Nc1ccccc1 returned DT40 TDP1 no CPT inactive, HT1080-NT tox inactive, TDP1 cell CPT inactive, TGFb SMAD3 inh inactive, HepG2 tox inactive and HT1080 IDH1KD tx inactive.
O=C(NC1CCCC1)c1ccc(CSc2nc3cccnc3n2Cc2cccc(F)c2)cc1 was read as DT40 TDP1 no CPT 15µM, TDP1 cell CPT inconclusive, TGFb SMAD3 inh inconclusive and HepG2 tox inactive.
Screening CCCS(=O)(=O)NC(=O)C1(C)CCN(C(=O)c2cc(C)n(C(C)(C)C)n2)C1 (stereo unspecified) returned DT40 TDP1 no CPT inactive, HT1080-NT tox inactive, TDP1 cell CPT inactive, TGFb SMAD3 inh inactive, HepG2 tox inactive and HT1080 IDH1KD tx inactive.
For COC(=O)c1ccn(CC(=O)NC2CCCCC2)n1 the results were DT40 TDP1 no CPT inactive, HT1080-NT tox inactive, TDP1 cell CPT inactive, TGFb SMAD3 inh inactive, HepG2 tox inactive and HT1080 IDH1KD tx inactive.
`O=C(O)CSc1cn(Cc2ccccc2)c2ccccc12` gave DT40 TDP1 no CPT inactive, HT1080-NT tox inactive, TDP1 cell CPT inactive, TGFb SMAD3 inh inactive, HepG2 tox inactive and HT1080 IDH1KD tx inactive.
Screening S=C(N/N=C1\CCc2ccccc21)NC1CCCCC1 returned DT40 TDP1 no CPT 23.1µM, HT1080-NT tox inactive, TDP1 cell CPT inconclusive, TGFb SMAD3 inh inactive, HepG2 tox inactive and HT1080 IDH1KD tx inactive.
COC(=O)c1ccc([C@H]2Nc3ccc(S(=O)(=O)Nc4cccc(C)c4)cc3[C@H]3C=CC[C@H]32)cc1 was read as DT40 TDP1 no CPT 1.2µM, TDP1 cell CPT 1.8µM, TGFb SMAD3 inh 6.3µM and HepG2 tox inactive.
Cn1c(C(=O)N2CCN(Cc3ccccc3)CC2)cc2c(=O)n(C)c3ccccc3c21 was read as DT40 TDP1 no CPT inconclusive, HT1080-NT tox inactive, TDP1 cell CPT 18µM, TGFb SMAD3 inh inactive, HepG2 tox inactive and HT1080 IDH1KD tx inactive.
Screening COc1ccc2c(c1)[nH]c1c(N3CCSCC3)ncnc12 returned DT40 TDP1 no CPT 8.2µM, HT1080-NT tox inconclusive, TDP1 cell CPT 7.3µM, TGFb SMAD3 inh inactive, HepG2 tox inactive and HT1080 IDH1KD tx 15µM.
`Cc1cccc(N2C(=O)c3ccc(C(=O)Nc4ccccn4)cc3C2=O)c1` gave DT40 TDP1 no CPT inactive, HT1080-NT tox inactive, TDP1 cell CPT inactive, TGFb SMAD3 inh inactive, HepG2 tox inactive and HT1080 IDH1KD tx inactive.
Screening CCOc1ccccc1Oc1ncnc2c1oc1ccccc12 returned DT40 TDP1 no CPT 20.6µM, TDP1 cell CPT 13µM, TGFb SMAD3 inh inactive and HepG2 tox inactive.
For COc1ccc(-c2nc3ccc(C)cn3c2NCc2ccccc2)cc1SC1CCCCC1 the results were DT40 TDP1 no CPT 23µM, HT1080-NT tox inconclusive, TDP1 cell CPT 13µM, TGFb SMAD3 inh 20µM, HepG2 tox inactive and HT1080 IDH1KD tx inconclusive.
For Cc1cc(C)c(C(=O)COC(=O)c2cc([N+](=O)[O-])ccc2N2CCOCC2)cc1C the results were DT40 TDP1 no CPT 18µM, HT1080-NT tox inactive, TDP1 cell CPT inconclusive, TGFb SMAD3 inh inactive, HepG2 tox inactive and HT1080 IDH1KD tx inactive.
For CC(=O)c1ccc(N2CCN(c3ccc4cc(S(=O)(=O)N5CCC(C)CC5)ccc4n3)CC2)cc1 the results were DT40 TDP1 no CPT 7.3µM!, HT1080-NT tox inactive, TDP1 cell CPT inconclusive, TGFb SMAD3 inh inactive, HepG2 tox inactive and HT1080 IDH1KD tx inactive.
For c1ccc(C2=Nc3ccccc3OC2)cc1 the results were DT40 TDP1 no CPT 11.2µM, HT1080-NT tox inactive, TDP1 cell CPT 17.8µM, TGFb SMAD3 inh inactive, HepG2 tox inactive and HT1080 IDH1KD tx inactive.
For CCOC(=O)CNC(=S)N(Cc1ccc(C)cc1)Cc1ccc(C)o1 the results were DT40 TDP1 no CPT inconclusive, HT1080-NT tox inactive, TDP1 cell CPT inconclusive, TGFb SMAD3 inh inactive, HepG2 tox inactive and HT1080 IDH1KD tx inactive.
`CC(=O)Nc1ccc(S(=O)(=O)NN=c2sc3ccccc3n2C)cc1N` gave DT40 TDP1 no CPT inconclusive, HT1080-NT tox inactive, TDP1 cell CPT inactive, TGFb SMAD3 inh inactive, HepG2 tox inactive and HT1080 IDH1KD tx inactive.
Screening CCOc1ccc(-c2cc(C(=O)NCc3cc(OC)cc(OC)c3)[nH]n2)c(C)c1 returned DT40 TDP1 no CPT inconclusive, HT1080-NT tox inactive, TDP1 cell CPT 21µM, TGFb SMAD3 inh inactive, HepG2 tox inactive and HT1080 IDH1KD tx inactive.
`O=c1oc2cc(O)ccc2s1` gave DT40 TDP1 no CPT inconclusive, HT1080-NT tox inactive, TDP1 cell CPT inconclusive, TGFb SMAD3 inh inactive, HepG2 tox inactive and HT1080 IDH1KD tx inactive.
Cc1ccc(S(=O)(=O)Cc2cc(F)c([N+](=O)[O-])cc2[N+](=O)[O-])cc1 was read as DT40 TDP1 no CPT 2.9µM, HT1080-NT tox 2.9µM, TDP1 cell CPT 3.7µM, TGFb SMAD3 inh inconclusive, HepG2 tox inactive and HT1080 IDH1KD tx 6.5µM.
Screening CCCN(CCC)CCCNC(=O)c1cc2c(=O)n(CC)c3ccccc3c2s1 returned DT40 TDP1 no CPT inconclusive, HT1080-NT tox inactive, TDP1 cell CPT inconclusive, TGFb SMAD3 inh inactive, HepG2 tox inactive and HT1080 IDH1KD tx inactive.
Screening COc1cccc(COc2cc3ccccc3nc2C)c1 returned DT40 TDP1 no CPT 9.2µM, HT1080-NT tox inactive, TDP1 cell CPT 10.3µM, TGFb SMAD3 inh inactive, HepG2 tox inactive and HT1080 IDH1KD tx inactive.
CCN(CC)S(=O)(=O)c1cccc(C(=O)N/N=C/c2cc(OC)c(O)c(OC)c2)c1 was read as DT40 TDP1 no CPT inconclusive, HT1080-NT tox inactive, TDP1 cell CPT inactive, TGFb SMAD3 inh inactive, HepG2 tox inactive and HT1080 IDH1KD tx inactive.
O=c1cc2c(c(-c3ccccc3)n1Cc1ccccc1)[C@H](CCO)NC2 was read as DT40 TDP1 no CPT inactive, HT1080-NT tox inactive, TDP1 cell CPT inactive, TGFb SMAD3 inh inactive, HepG2 tox inactive and HT1080 IDH1KD tx inactive.
